# Most compounds without a hit are left out; they make up all but 5.7% or so of the library.
# HepG2 viability – kills HepG2 cells in TGF-b inhibitor counter-screen; HepG2 CAGA-GFP viability, ATP luminescence, 18 h; Potency, µM (top dose mostly 46.1 µM), actives largely listed as cytotoxic; actives 0.76% (n = 410,000)
#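 CellTiter-Glo luminescence gave cytotoxicity after 18 hours at 37 degrees C. The cells were HepG2 CAGA-GFP in 1% FBS DMEM, stimulated with 500 pg/mL TGF-beta after compound addition. %Activity was normalised to no-cell wells (complete cell-killing) and DMSO (no toxicity), and curves were fitted and classified.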
# IL-1B inflam inh – inflammasome signaling inhibition, IL-1 beta readout. THP-1 LPS/ATP IL-1B secretion, AlphaLISA, 16 h; stronger effect = lower value. activity change, % at 57.5 µM. actives 4.7% (n = 360,000). AID 743279; in the data active = activity change below about -50%; inconclusive = mostly about -30% to -49%
#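 THP-1 cells pretreated 1 hr with compounds (up to 57.5 uM final), then stimulated with LPS (250 ng/mL final) plus ATP (1.25 mM final); secreted IL-1B measured by AlphaLISA after 16 hr, decreased signal indicating inhibition.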
# S2 tox – reduces viability in counter-screen for ATXN expression inhibitors | S2 cells (HEK-293 line with an ATXN2-luciferase reporter) viability, CellTiter-Fluor protease fluorescence, 24 h | Potency, µM (doses to about 56.7 µM), usual class: cytotoxic | actives 0.49% (n = 400,000); note: nearly all actives have a fitted effect of over 40% in size
# TGFb inhibitor – TGF-b pathway inhibition | HepG2 CAGA-GFP TGF-b/SMAD3 reporter, GFP fluorescence, 18 h; TGF-beta stimulated, 500 pg/mL final | Potency, µM (top dose mostly 46.1 µM), usual class: inhibitors | actives 1.2% (n = 410,000) | AID 588855; note: nearly all actives have a fitted effect of over 65% in size
#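 Inhibition was scored as loss of TGF-beta-induced (500 pg/mL final, 18 hours, 37 degrees C) GFP in HEPG2 cells carrying a CAGA-GFP reporter, in DMEM with 1% FBS. Well GFP was summed per cell; Activity was normalised to unstimulated and stimulated DMSO wells, then concentration-response fitting.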
# ATXN2 expr inh – reduces ATXN2 reporter expression in HEK-293 cells. HEK-293 ATXN2-luciferase reporter, luminescence, 24 h. actives 0.72% (n = 360,000). Potency, µM (top dose mostly 57 µM), actives largely listed as inhibitors; note: nearly all actives have a fitted effect of over 55% in size
#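 ATXN2-luciferase reporter cells (luciferase flanked by upstream and downstream ATXN2 gene portions) were treated 24 h at 37 °C with compounds at up to 57 uM. SteadyGlo luminescence gave expression; GF-AFC fluorescence gave viability.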
# Hits are given with their value; n = inactive; u = inconclusive; x = no result given; ! = not active in a repeat; [ ] = dose if it differs, or a comment. Unless noted, calls come from the whole dose curve; as a rule, active = well fitted curve in the direction sought with a large enough effect; inconclusive = small, poorly fitted or top-dose-only effect, or another doubt; inactive = no such curve, though single readings can be large; an effect the other way counts as inactive or inconclusive.
SMILES,HepG2 viability,IL-1B inflam inh,S2 tox,TGFb inhibitor,ATXN2 expr inh
O=C1CC[C@@H](CN(Cc2cccnc2)C2CCN(c3ccc(NC(=O)c4cnccn4)cc3)CC2)N1,x,x,n,x,x
COc1cc(C(=O)Nc2cccc(-c3nnc(-c4ccco4)o3)c2)ccc1OC(C)=O,n,-88,n,n,n
COc1ccc(CCNC(=O)C(C)n2nc(C)c3sc4ccccc4c3c2=O)cc1OC (centres undefined),n,x,x,n,x
COc1ccc(CSCC(=O)N/N=C/c2ccccc2O)cc1,n,n,n,n,25µM
O=C(NCC1Cc2cccc(-c3cccnc3)c2O1)c1cc(-c2ccccc2)n[nH]1 (centres undefined),x,x,n,x,x
CCN1CCc2c(OCC(=O)N3N=C(c4cccs4)CC3c3ccc(F)cc3)cccc2C1=O (centres undefined),n,-57.3,n,n,u
Cc1ccc(/C=C/c2nc3ccccc3[nH]2)cc1,n,x,x,u,x
COC(=O)c1ccc2c(=O)n(CCCCCC(=O)N3CCN(c4cc(Cl)ccc4C)CC3)c(=O)[nH]c2c1,n,x,n,u,n
COc1ccc(/C=C2\C(=O)ON=C2c2ccccc2)cc1OC,n,-98,u,u,x
Cc1ccc2nc(Cl)c3cc(C(=O)N(CCN(C)C)Cc4ccco4)sc3c2c1,n,x,u,u,u
CC(=O)N1CCCN(Cc2cn(-c3ccc(C)cc3)nc2-c2ccc(F)cc2)CC1,n,-78,n,u,n
O=C(NCCCNc1nc(Nc2cccc(NC(=O)N3CCCC3)c2)ncc1I)c1cccs1,x,x,x,x,14µM
Cc1nc(-[n+]2nc(-c3ccncc3)nn2-c2ccccc2)sc1C,n,u,14.1µM,n,u
CC(=O)c1ccc(N2CCN(c3ncnc4c3cnn4-c3cc(Cl)ccc3C)CC2)cc1,n,x,n,n,n
Nc1c(C(=O)NCc2ccco2)c2nc3ccccc3nc2n1CCc1ccccc1F,n,-58,n,u,u
Cc1ccccc1OCC(O)Cn1c(=N)n(CCN2CCOCC2)c2ccccc21 (centres undefined),n,-54!,n,n,n
CC(=O)c1ccc(OCCCC(=O)Nc2ccc(Cl)c(S(=O)(=O)N3CCOCC3)c2)cc1,n,n,n,u,x
CC(C)NC(=O)Cn1ccc2cc(S(=O)(=O)N3CCCCCC3)ccc21,n,x,n,n,n
CCN(CC)C(=O)c1ccc2c(c1)N(Cc1c(F)cccc1Cl)C(=O)c1ccccc1S2,n,x,n,15.8µM,u
O=C(CN1CCC(C(=O)c2ccc3c(c2)OCCO3)CC1)Nc1ccccc1C(F)(F)F,n,-56.9,n,n,n
O=C(CS(=O)(=O)c1cccc2nsnc12)N1CCN(c2ccc(F)cc2)CC1,n,x,n,n,n
CCCc1c(-c2ccc(F)cc2F)ncn1Cc1cccc(-c2ccccc2)c1,x,n,x,x,x
CC1(C)S[C@@H]2C(C(=O)O)NC(=O)N2C1C(=O)O (some centres undefined),n,x,x,n,x
O=C1CC(/C=C/c2ccc(Cl)cc2)=Nc2ccccc2N1,n,-93.8,u,11.2µM,n
CC1=CC(C)(C)N2C(=O)C3(N=C(N)NC(Nc4ccccc4)=N3)c3cc(C)cc1c32 (centres undefined),n,-78.1,u,n,n
SMILES,HepG2 viability,IL-1B inflam inh,S2 tox,TGFb inhibitor,ATXN2 expr inh
S=C(Nc1ccc(Oc2ccccc2)cc1)NC1CCCCC1,n,n,n,u,n
COc1ccccc1/C=C/c1nc2ccccc2[nH]1,8.9µM,x,x,n,x
CC(C)c1cc(C(=O)NC(C)c2ccccc2)no1 (centres undefined),n,x,n,n,n
CCn1c(CCl)nc2cc(S(=O)(=O)N3CCOCC3)ccc21,n,-101,n,n,n
COc1ccc(C2/C=C\CN(C(=O)C3CCCC3)C(C)C(=O)N2Cc2ccc(F)cc2)cc1 (centres undefined),n,x,x,u,x
CCn1cc(S(=O)(=O)c2cccc(Cl)c2)c(=O)c2cc(F)c(N3CCN(C)CC3)cc21,n,x,x,n,x
COc1cc(OC)c(N(C)C(=O)C2CCCN(c3ncnc4c3nc3n4CCCCC3)C2)cc1Cl (centres undefined),n,x,n,u,n
Cc1ccc(-n2c3nc(=O)[nH]c(=O)c-3cc3cc([N+](=O)[O-])ccc32)cc1,n,-107,u,n,n
O=C(O)CCSc1nc2ccccc2s1,n,n,n,n,10µM
COC(=O)CCSc1cc(NCCOC(C)=O)c([N+](=O)[O-])c2nonc12,n,-97,n,u,n
Cc1ccc(C(=O)COC(=O)C2C3C=CC(C3)C2C(=O)OCC(=O)c2ccc(C)c(C)c2)cc1C (centres undefined),n,-53.5,n,u,n
CCCCNC(=O)c1cnc2sc(N3CCCCCC3)nn2c1=O,n,x,x,u,x
O=C(NC1CCCC1)C(c1ccc(F)cc1)N(Cc1ccc(F)cc1)C(=O)c1ccn[nH]1 (centres undefined),n,n,n,n,n
CC(=O)c1ccc(OCC(O)Cn2nnc3ccccc32)cc1 (centres undefined),n,n,n,n,n
O=C(CNCC1CCCCC1)Nc1ccc(OC(F)(F)F)cc1,n,-101,n,16µM,n
COc1ccc2[nH]c(C(=O)N3CCCN(Cc4ccc(F)cc4)CC3)cc2c1,n,-78,n,n,n
Cc1ccc(S(=O)(=O)Nc2nc3ccccc3nc2Nc2cccc(S(=O)(=O)N3CCCC3)c2)cc1,n,n,u,n,u
CN(C)c1ccc(/C=C/c2ccnc3ccccc23)cc1Cl,n,x,x,n,x
COc1ccc(CN(C)C(=O)c2cc(-c3ccccc3)nc3ccc(C)cc23)c(OC)c1OC,n,-64.1,u,n,u
CCOC(=O)N1CCN(S(=O)(=O)c2ccc(C(=O)N(CCN(C)C)c3nc4ccc(CC)cc4s3)cc2)CC1,n,n,n,n,n
COC(=O)C(C)NS(=O)(=O)c1ccc(NC(C)=O)cc1 (centres undefined),n,n,n,n,n
CCOc1ccc(S(=O)(=O)N2CCN(c3cc(Cl)ccc3Cl)CC2)c2ccccc12,n,x,n,n,n
Cc1cc(Nc2ccc(Cl)cc2)n2ncnc2n1,n,n,n,n,n
C=C1C(=O)O[C@H]2[C@H]1[C@@H](O)CC(=C)[C@@H]1CC(=O)[C@@H](C)[C@H]21,n,-92,u,n,n
Nc1cc(S(=O)(=O)N2CCOCC2)ccc1Oc1cccc(Br)c1,n,-61.0,n,n,n
COC(=O)C1=C(C)N(Cc2ccccc2)C(=NCc2cc(OC)c(OC)c(OC)c2)N[C@H]1c1ccc(Br)cc1,n,u,x,u,u
CC(C)(C)C1=CC(=O)C(=O)C(C(C)(C)C)=C1,n,-65,13µM,16µM,x
Cc1nc2sc(C#N)c(N)c2c2c1CCCC2,n,n,n,u,n
